Here are results for 36 compounds from PubChem BioAssay.

Values without a mark were called inactive. The source made the active and inactive calls.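 The calls were made as follows, unless noted: active = inhibition above 50%; inactive = the rest.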

A short description of one test: antimalarial activity against Dd2 strain (AID 2302;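 active = growth inhibition above 50% at the single 2 µM test dose, taken to imply half-maximal potency below 2 µM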;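 also: 0% = DMSO untreated growth and 100% = chloroquine plus artemisinin killed control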). The settings on record: P. falciparum Dd2 in RBCs, LDH growth readout, 72 h; at 2 µM; active compounds read high.
`COc1cccc(NC(=O)c2nc(N3CCN(c4ccncc4)CC3)ccc2Cl)c1`: the growth inhibition is 65% (active). For `O=C(Nc1cccc(-c2cccc(-c3nc4ccc(C(F)(F)F)cc4[nH]3)c2)c1)Nc1ccc(F)c(F)c1F`, the growth inhibition is 100% (active). On the same count and under the same terms, the same measure for `COc1cc2nc(N3CCC(c4ccccc4)CC3)nc(NCc3ccc(=O)[nH]c3)c2cc1OC`: 58% (active). As to `Cc1cc(=O)c(-c2ccc(Oc3cccc(Cl)c3)cc2)c(C)[nH]1`, the growth inhibition was 89% (active).

The next test in a line: human hepatoma cell viability loss – ATP luminescence, cytotoxicity control for P. falciparum antimalarial project, primary screen (AID 2303).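 Also: 0% = DMSO wells and 100% = digitonin-killed cells.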 The following applies: HepG2 viability, 24-48 h, at 10 µM, active compounds read high.
A word on the inhibition: it is the change of the read-out against control, counted positive when it falls. As to `O=C(Nc1nc2cc(S(=O)(=O)NCCc3ccc(F)cc3)ccc2n1CCCn1ccnc1)c1ccc(Cl)cc1`, the inhibition is 18%. In the case of `Cc1[nH]c(C)c(C(F)(F)F)c(=O)c1-c1ccc(Oc2ccc(OC(F)(F)F)cc2)cc1`, the inhibition was 0%. Consider `COc1ccc(CNCc2cccc(-c3cccc(-c4nc5c(C)cccc5[nH]4)c3)c2)cc1`, for which the inhibition was 31%.

`CC(C)(C)c1ccc(C(=O)NC2CCC(CCN3CCc4ccc(S(C)(=O)=O)cc4CC3)CC2)cc1C(F)(F)F` (stereo unspecified): the inhibition was 54% (active).

For the compound `CCCCCCc1cc(Oc2c(I)cc(C[C@H](N)C(=O)O)cc2I)ccc1O`, the inhibition is -2%. Regarding `CN(C)Cc1cccc(-c2ccc3ccnc(N)c3c2)c1`, the inhibition was 21%. Regarding `CN1CCN(CCc2ccc3nc(-c4csc(Cc5cc(Cl)ccc5OCc5ccccc5)n4)[nH]c3c2)CC1`, the inhibition is 30%. Still for that read-out and setting: the same measure for `COc1ccc(C=NNc2ccnc3cc(F)c(C)cc23)c2ccccc12`: -6%. As to `Cc1nc(N)nc(N)c1OCc1cccc2c1ccc1ccccc12`, the inhibition is 54% (active). Turning to `Cc1nc(Nc2ccc(F)cc2)nc(N2CCc3cc(O)ccc3C2C)c1C` (stereo unspecified), the inhibition is -5%.

Regarding `CNc1ccc(CNCc2ccc(-c3ccc(-c4nc5ccc(C(F)(F)F)cc5[nH]4)s3)cc2)cc1`, the inhibition is 44%. On to `NCc1ccc(CNCc2cccc(-c3ccc(-c4nc5ccccc5[nH]4)cc3)c2)cc1`, for which the inhibition was 10%. Still for that read-out and setting: the same measure for `CCN(CC)Cc1ccc2c(=O)cc(CCc3cccc(F)c3F)n(CC(=O)N(Cc3ccc(-c4ccc(C(F)(F)F)cc4)cc3)C(C)C)c2c1`: 82% (active). With `O=C(/C=C/c1ccc(Cl)c(Cl)c1)NCCCCCCN1CCN(C(=O)Nc2ccc(C(F)(F)F)cc2)CC1`, the inhibition was 42%. With `Cc1[nH]c(C)c(-c2ccc(C(=O)c3ccccc3)cc2)c(=O)c1Br`, the inhibition is -10%. On the same count and under the same terms, the same measure for `Cc1cnc(C(=O)Nc2ccc(-c3cccc(-c4nc5ccccc5[nH]4)c3)cc2)cn1`: 77% (active). Consider `FC(F)(F)c1ccc2nc(-c3ccc(-c4cccc(CN5CCN(c6ccncc6)CC5)c4)cc3)[nH]c2c1`, for which the inhibition was 82% (active).

Take `O=C(c1cccs1)N(Cc1cccc(-c2ccc(CNCCc3ccccc3)cc2)c1)C1CCN(Cc2ccccc2)CC1`: the inhibition was 3%. For the compound `CCN(CC)CCN(Cc1ccc(-c2ccc(C(F)(F)F)cc2)cc1)C(=O)c1c[nH]c2ccc(Br)cc12`, the inhibition is 80% (active). With `Cc1ccc(S(=O)(=O)NC2=NC(C)(C)N(OCc3ccc(Cl)c(Cl)c3)C(N)=N2)cc1`, the inhibition was -5%. Turning to `COc1ccc(NC(=O)Nc2nc3ccccc3s2)cc1N1CCN(C)CC1`, the inhibition was 6%. Consider `CCN1CCC(N(Cc2ccc(-c3ccc(C(F)(F)F)s3)cc2)C(=O)Cn2c(CCc3cccc(F)c3F)nc(=O)c3ccccc32)CC1`, for which the inhibition was 47%. Same read-out and setting: the same measure for `CC(C)c1cc(C(=O)N[C@@H](Cc2ccccc2)[C@H](O)CNC2CCCCC2)cc(N2CCCC2=O)c1`: -11%; for `Cc1ccc(NC(=O)c2ccc3nccnc3c2)cc1OC1CCN(Cc2ccc(F)cc2)CC1`: 16%.

Take `CC(=O)Nc1ccc(CCNC(C)Cc2ccc(C(=O)Nc3ccc(CC(C)NCCc4cccc(Cl)c4)cc3)cc2)cc1` (stereo unspecified): the inhibition is 50% (active). For the compound `CN(C)Cc1cccc(-c2ccc(NC(=O)c3ccc4c(=O)n(CCN5CCCCC5)cnc4c3)cc2)c1`, the inhibition is 23%. With `CCCCCCOc1ccc(C(=O)NCCCC2CCN(CCCCCNC(=O)C=Cc3ccc(Cl)c(Cl)c3)CC2)cc1`, the inhibition is 22%. As for `COc1cc(NC(=O)NC(CCN2CCC3(CCc4ccccc43)CC2)c2ccc(Cl)c(Cl)c2)cc(OC)c1OC` (stereo unspecified), the inhibition was 66% (active). Turning to `Nc1nc(N)c2c(ccc3c2ccn3Cc2ccc(-c3ccccc3)cc2)n1`, the inhibition is 100% (active). With `COc1ccc(-c2ccc(NC(=O)c3ccc(F)cc3)cc2)cc1CNC(C)C`, the inhibition is 24%. Same read-out and setting: the same measure for `O=c1cc(NCCCNCc2cc3ccc(Br)cc3s2)[nH]c2ccccc12`: 18%; for `O=C(NCC1CCC(C(=O)NCc2cccc(C(F)(F)F)c2)CC1)c1ccc(O)c(-c2ccc(Cl)c(Cl)c2)c1` (stereo unspecified): 5%.
